PubChem BioAssay
The source made the active and inactive calls.

What was measured:
[1] = binders of probe aFSTL3 on microarray, primary screen, stem cell growth factor project, biochemical, small-molecule microarray, fluorescence 635/667 (AID 1064); details: higher = more signal;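 further: measures binding of the biotinylated anti-FSTL3 antibody to printed compounds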
[2] = binders from COS7 lysate, DM2A8 probe, primary screen, torsin A project, cell lysate, small-molecule microarray, fluorescence 635/667 (AID 1065); details: higher = more signal, COS7 lysate expressing mutant human TOR1A
[3] = binders of probe aFGF2 on microarray, primary screen, stem cell growth factor project, biochemical, small-molecule microarray, fluorescence 635/667 (AID 1067); details: higher = more signal;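 further: measures binding of biotinylated aFGF2 protein to printed compounds on slides; z-score merges feature fluorescence and signal-to-noise across triplicate slides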
[4] = binders of probe aFGF10 on microarray, primary screen, stem cell growth factor project, biochemical, small-molecule microarray, fluorescence 635/667 (AID 1071); details: higher = more signal;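 further: score merges 667 nm spot intensity and signal to noise from triplicate slides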
[5] = target: Neurogenic locus notch homolog protein 2 (Homo sapiens) (UniProt Q04721); experiment: Notch2 binders on small-molecule microarrays, primary screen, biochemical, small-molecule microarray, 635 nm fluorescence, stem cell growth factors (AID 1073); details: Notch2 binding, higher = more signal
Neurogenic locus notch homolog protein 2 (Homo sapiens), sequence (Q04721 whole entry, looked up, canonical isoform): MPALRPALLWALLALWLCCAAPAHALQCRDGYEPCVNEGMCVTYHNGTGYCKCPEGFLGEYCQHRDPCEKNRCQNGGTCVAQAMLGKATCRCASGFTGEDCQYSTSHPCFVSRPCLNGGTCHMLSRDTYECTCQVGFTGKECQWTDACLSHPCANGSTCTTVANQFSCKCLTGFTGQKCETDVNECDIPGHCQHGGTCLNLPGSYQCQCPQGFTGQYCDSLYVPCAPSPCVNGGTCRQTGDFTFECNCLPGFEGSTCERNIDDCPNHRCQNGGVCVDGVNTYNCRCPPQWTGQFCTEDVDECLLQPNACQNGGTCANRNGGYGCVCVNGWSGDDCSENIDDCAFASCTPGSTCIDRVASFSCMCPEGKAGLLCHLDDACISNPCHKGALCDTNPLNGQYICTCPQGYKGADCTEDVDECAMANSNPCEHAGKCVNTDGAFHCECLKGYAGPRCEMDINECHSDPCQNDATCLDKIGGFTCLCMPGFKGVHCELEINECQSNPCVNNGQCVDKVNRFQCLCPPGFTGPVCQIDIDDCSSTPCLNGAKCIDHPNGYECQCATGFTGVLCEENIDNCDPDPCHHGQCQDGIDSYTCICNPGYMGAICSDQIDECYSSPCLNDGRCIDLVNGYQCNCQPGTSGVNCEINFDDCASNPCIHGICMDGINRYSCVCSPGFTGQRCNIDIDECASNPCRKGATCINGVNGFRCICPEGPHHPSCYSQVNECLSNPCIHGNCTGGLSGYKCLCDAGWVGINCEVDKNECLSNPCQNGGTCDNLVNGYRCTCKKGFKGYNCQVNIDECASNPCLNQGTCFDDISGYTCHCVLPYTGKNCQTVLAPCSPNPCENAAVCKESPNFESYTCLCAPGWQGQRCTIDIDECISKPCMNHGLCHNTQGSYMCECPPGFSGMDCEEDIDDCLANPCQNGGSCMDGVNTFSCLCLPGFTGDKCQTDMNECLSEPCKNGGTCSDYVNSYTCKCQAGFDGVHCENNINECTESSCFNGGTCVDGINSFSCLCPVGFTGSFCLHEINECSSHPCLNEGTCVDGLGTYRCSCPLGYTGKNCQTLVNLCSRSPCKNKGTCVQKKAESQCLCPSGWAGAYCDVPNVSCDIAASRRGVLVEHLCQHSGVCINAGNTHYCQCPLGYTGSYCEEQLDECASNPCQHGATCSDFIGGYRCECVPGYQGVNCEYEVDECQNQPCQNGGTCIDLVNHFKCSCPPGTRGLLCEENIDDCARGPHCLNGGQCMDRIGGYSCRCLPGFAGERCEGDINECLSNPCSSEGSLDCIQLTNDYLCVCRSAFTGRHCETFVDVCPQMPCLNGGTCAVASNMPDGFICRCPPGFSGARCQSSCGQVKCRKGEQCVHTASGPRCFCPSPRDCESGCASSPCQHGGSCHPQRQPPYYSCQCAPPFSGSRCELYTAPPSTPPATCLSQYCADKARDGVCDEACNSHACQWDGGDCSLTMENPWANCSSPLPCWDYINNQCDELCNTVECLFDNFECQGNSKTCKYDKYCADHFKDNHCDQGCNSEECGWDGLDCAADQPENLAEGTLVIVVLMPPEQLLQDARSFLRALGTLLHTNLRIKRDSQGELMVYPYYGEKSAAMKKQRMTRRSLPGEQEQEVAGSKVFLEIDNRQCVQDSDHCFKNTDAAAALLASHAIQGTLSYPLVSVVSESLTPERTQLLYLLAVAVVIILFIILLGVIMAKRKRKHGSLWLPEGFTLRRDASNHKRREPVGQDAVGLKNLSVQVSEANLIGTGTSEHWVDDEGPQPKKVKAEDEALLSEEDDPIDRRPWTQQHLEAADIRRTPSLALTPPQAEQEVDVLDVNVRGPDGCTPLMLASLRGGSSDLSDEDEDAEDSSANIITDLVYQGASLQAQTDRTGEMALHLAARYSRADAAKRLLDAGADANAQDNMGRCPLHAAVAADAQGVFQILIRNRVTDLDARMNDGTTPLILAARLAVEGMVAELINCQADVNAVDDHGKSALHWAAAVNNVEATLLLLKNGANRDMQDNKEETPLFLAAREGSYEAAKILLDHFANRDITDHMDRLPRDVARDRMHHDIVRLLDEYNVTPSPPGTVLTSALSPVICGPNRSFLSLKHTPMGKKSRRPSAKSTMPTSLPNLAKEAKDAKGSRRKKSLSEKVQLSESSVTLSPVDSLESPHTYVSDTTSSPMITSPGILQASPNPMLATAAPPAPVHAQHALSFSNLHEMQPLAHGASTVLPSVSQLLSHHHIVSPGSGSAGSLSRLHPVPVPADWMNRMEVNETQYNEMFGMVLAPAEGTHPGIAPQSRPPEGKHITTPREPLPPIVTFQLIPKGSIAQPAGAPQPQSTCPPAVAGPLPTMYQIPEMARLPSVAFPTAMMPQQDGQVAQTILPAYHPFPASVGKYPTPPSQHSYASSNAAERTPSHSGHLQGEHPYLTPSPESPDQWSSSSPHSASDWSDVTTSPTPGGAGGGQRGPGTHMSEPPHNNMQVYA

[6] = target: Pro-neuregulin-1, membrane-bound isoform (Homo sapiens) (UniProt Q02297); experiment: NRG1 binders on small-molecule microarrays, primary screen, psychiatric disease protein project, biochemical, small-molecule microarray, fluorescence 635/667 (AID 1075); details: NRG1 binding, 635 nm fluorescence, higher = more signal;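 further: score combines 667 nm spot fluorescence with signal to noise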
Pro-neuregulin-1, membrane-bound isoform (Homo sapiens), sequence (Q02297 whole entry, looked up, the tested form may be a part, canonical isoform): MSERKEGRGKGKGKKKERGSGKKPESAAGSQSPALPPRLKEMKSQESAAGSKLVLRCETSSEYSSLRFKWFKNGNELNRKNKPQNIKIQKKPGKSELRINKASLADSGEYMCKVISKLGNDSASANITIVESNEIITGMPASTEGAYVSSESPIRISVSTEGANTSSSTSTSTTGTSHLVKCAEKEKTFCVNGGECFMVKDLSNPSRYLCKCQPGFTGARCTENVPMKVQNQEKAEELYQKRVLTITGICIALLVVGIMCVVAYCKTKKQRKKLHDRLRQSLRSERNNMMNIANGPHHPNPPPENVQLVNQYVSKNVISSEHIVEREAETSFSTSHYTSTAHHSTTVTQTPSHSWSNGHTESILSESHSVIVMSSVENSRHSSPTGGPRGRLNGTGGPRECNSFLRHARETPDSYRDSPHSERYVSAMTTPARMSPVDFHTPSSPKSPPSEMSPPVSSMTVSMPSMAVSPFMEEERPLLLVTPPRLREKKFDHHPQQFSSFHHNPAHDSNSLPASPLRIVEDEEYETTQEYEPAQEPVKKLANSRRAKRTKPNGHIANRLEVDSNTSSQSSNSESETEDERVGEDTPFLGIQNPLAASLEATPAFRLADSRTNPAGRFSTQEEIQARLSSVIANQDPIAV

[7] = system: Neuregulin-1 EGF-like domain; experiment: binders of neuregulin-1 EGF-like domain, primary screen, biochemical, small-molecule microarray, 635 nm fluorescence (AID 1081); details: small-molecule microarray binding, higher = more signal;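 further: binding of the protein to compounds printed on small-molecule microarray slides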
[8] = FRG1 promoter luciferase signal modulators, primary screen, FRG1 inhibition for FSHD, cell-based, C2C12 myotubes, firefly/Renilla luciferase, luminescence (AID 1084); details: higher = more signal, called active from +8 up or from −8 down
[9] = binders of probe aFST on microarray, primary screen, stem cell growth factor project, biochemical, small-molecule microarray, fluorescence 635/667 (AID 1086); details: higher = more signal;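 further: score merges 667 nm fluorescence with signal-to-noise of each printed compound spot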
[10] = binders of probe aHhip on microarray, primary screen, stem cell growth factor project, biochemical, small-molecule microarray, fluorescence 635/667 (AID 1087); details: higher = more signal;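 further: score merges spot fluorescence at 667nm with spot signal to noise ratio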

Compound | composite z-score [1] | composite z-score [2] | composite z-score [3] | composite z-score [4] | composite z-score [5] | composite z-score [6] | composite z-score [7] | z-score [8] | composite z-score [9] | composite z-score [10]
COC(=O)[C@@]1(Cc2ccccc2)[C@H]2c3cc(C(=O)N(C)C)n(Cc4cc(F)c(F)c(F)c4)c3C[C@H]2CN1C(=O)c1ccccc1 | 0.683 | -0.166 | 0.117 | 1.23 | 1.68 | 2.02 | 1.16 | 1.47 (inactive) | 0.437 | 0.776
O=C1OCCC=C[C@H]2OC34C=CCN(CCN5CCOCC5)C(=O)[C@H]3N(CCO)C(=O)[C@@H]4C12 (stereo not given in full) | -0.217 | 1.12 | -0.179 | 0.127 | -0.621 | -0.714 | 0.916 | -0.0663 (inactive) | -0.569 | -0.489
CN1C(=O)C2C(C1=O)C1C=C(c3ccc(CO)cc3)C2C(C2CC2)N1Cc1cc2c(cc1Br)OCO2 (stereo not given) | -0.0526 | 1.44 | -0.0171 | 0.561 | 1.61 | 1.46 | 1.24 | -4.12 (inactive) | 0.917 | -0.127
C=CC[C@]1(C(=O)O)N=C(c2ccc(OCCCO)cc2)O[C@H]1c1ccccc1CN=[N+]=[N-] | 0.736 | -0.43 | -0.144 | -0.638 | -0.129 | 0.743 | 0.467 | 2.22 (inactive) | 0.182 | -0.275
CC(c1ccccc1)C(O)C1C=CC2C(=O)N(Cc3ccccc3)C(=O)C2N1n1cnnc1 (stereo not given) | -0.0479 | 0.327 | -0.0165 | 0.351 | 1.07 | 0.446 | 1.01 | -0.0355 (inactive) | 0.541 | 0.0373
[N-]=[N+]=NCc1ccccc1[C@@H]1OC(c2ccc(OCCCO)cc2)=N[C@]1(Cc1ccccc1N=[N+]=[N-])C(N)=O | 0.209 | -0.523 | -0.156 | 0.385 | 1.66 | 2.08 | 1.27 | 0.722 (inactive) | 1.25 | -0.0994
CC(c1ccccc1)C(O)C1C=CC2C(=O)N(c3ccccc3)C(=O)C2N1Nc1ccccc1F (stereo not given) | -0.0296 | 0.267 | 0.0786 | 0.26 | 0.917 | 1.28 | 0.679 | 0.985 (inactive) | 1.34 | -0.191
CC(C)OC(=O)C1=CCC(c2cccc(Cl)c2)O1 (stereo not given) | -0.206 | -0.125 | -0.0717 | -0.348 | -1.12 | 0.754 | 1.06 | -0.716 (inactive) | -0.332 | -0.409
